Experimental data: PubChem BioAssay (Tox21)
Records with an inconclusive call do not appear. The source made the active and inactive calls. Unless noted, calls follow the shape of the dose curve; as a rule, active = well fitted curve in the direction sought with a large enough effect in the repeat runs; inconclusive = weak or mixed curves; inactive = no such curve, though single readings can be large; an effect the other way counts as inactive or inconclusive.

Key:
[1] = qHTS assay for small molecule agonists of the p53 signaling pathway (AID 651631; calls by dose curve; also: % is scaled to controls: 0 for no effect and ±100 for the full control effect; nearly all actives have a fitted effect of over 15% in size)
Summary of the method: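 HCT-116 p53RE-bla reporter line, 16 h compound treatment at 37 °C, then fluorescence after 2 h with B/G FRET substrate.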

[2] = qHTS assay for small molecules that induce genotoxicity in human embryonic kidney cells expressing luciferase-tagged ATAD5 (AID 651632); also: % is scaled to controls: 0 for no effect and ±100 for the full control effect; nearly all actives have a fitted effect of over 15% in size
Summary of the method: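 Luminescence read-out: after 16 hr compound exposure at 37C, ATAD5-luciferase HEK293T cells received Amplite, 30 min RT, then CCD imaging. A rise in signal marks genotoxic stress.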

[3] = qHTS assay for small molecule agonists of the p53 signaling pathway - cell viability (AID 651633; calls by dose curve;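 also: p53RE-bla HCT reporter cells with a stable beta-lactamase p53 reporter; series mostly up to about 83 µM; % is scaled to controls: 0 for no effect and ±100 for the full control effect; nearly all actives have a fitted effect of over 30% in size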)
Summary of the method: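 Viability counter-read: CellTiter-Glo luminescence (30 min, room temperature) in the same p53RE-bla plates. These plates had been exposed to compounds for 16 h at 37 C.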

[4] = qHTS assay for small molecules that induce genotoxicity in human embryonic kidney cells expressing luciferase-tagged ATAD5 - cell viability (AID 651634; calls by dose curve; also: % is scaled to controls: 0 for no effect and ±100 for the full control effect; nearly all actives have a fitted effect of over 25% in size)
Summary of the method: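 HEK293T ATAD5-luc cells, 2,000/well; compound 15.5 hr, 37C/5% CO2; CellTiter-Fluor 30 min, 37C; fluorescence read.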

[5] = qHTS assay for small molecule disruptors of the mitochondrial membrane potential - cell viability (AID 720634; calls by dose curve;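 also: human HepG2 liver cancer cells; series mostly up to about 83 µM; % is scaled to controls: 0 for no effect and ±100 for the full control effect; nearly all actives have a fitted effect of over 20% in size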)
Summary of the method: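 Luminescence from CellTiter-Glo (ATP content) gave viability in HepG2 cells, read in the same wells as the MMP dye assay after 1 hr compound exposure at 37 C.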

[6] = qHTS assay to test for compound auto fluorescence at 590 nm (red) in HepG2 cells (AID 720674); also: % is scaled to controls: 0 for no effect and ±100 for the full control effect
Summary of the method: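 Red autofluorescence (Ex/Em 540/590 nm, Rose Bengal sodium equivalents) was measured in HepG2 cells, 2,000 per well in MEM plus 10% FBS, plated overnight at 37 C. Readings were taken 1 hr after adding 23 nL compound or DMSO, at 37 C and 5% CO2.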

[7] = qHTS assay to test for compound auto fluorescence at 535 nm (green) in HepG2 cells (AID 720675); also: % is scaled to controls: 0 for no effect and ±100 for the full control effect
[8] = qHTS assay to test for compound auto fluorescence at 460 nm (blue) in HEK293 cells (AID 720678); also: % is scaled to controls: 0 for no effect and ±100 for the full control effect
Summary of the method: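 HEK293, 2,000 cells/well, 10% dialyzed FBS; attach 4-5 hr 37C; pin compound or DMSO; o/n 37C/5% CO2; fluorescence 405/460 nm; triamterene-equivalent units.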

[9] = qHTS assay to test for compound auto fluorescence at 590 nm (red) in HEK293 cells (AID 720679); also: % is scaled to controls: 0 for no effect and ±100 for the full control effect
Summary of the method: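 Intensity at 540nm excitation and 590nm emission is reported as Rose Bengal sodium-equivalent autofluorescence. Measurements followed overnight exposure (37C, 5% CO2) of HEK293 cells, 2,000 per well, to 23 nL compound.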

[10] = qHTS assay to test for compound auto fluorescence at 535 nm (green) in HEK293 cells (AID 720680); also: % is scaled to controls: 0 for no effect and ±100 for the full control effect
[11] = qHTS assay to test for compound auto fluorescence at 460 nm (blue) in HEK293 cell free culture (AID 720681); also: % is scaled to controls: 0 for no effect and ±100 for the full control effect
Summary of the method: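 Blue fluorescence (Ex 405/Em 460 nm, triamterene-equivalent) was read immediately after pin transfer of compound or DMSO into medium (DMEM, 10% FBS) without cells.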

[12] = qHTS assay to test for compound auto fluorescence at 535 nm (green) in HEK293 cell free culture (AID 720682); also: % is scaled to controls: 0 for no effect and ±100 for the full control effect
Summary of the method: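 Steps: dispense DMEM/10% FBS into empty wells; pin in compound or DMSO; measure fluorescence at 485/535 nm. Values are fluorescein equivalents.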

[13] = qHTS assay to test for compound auto fluorescence at 590 nm (red) in HEK293 cell free culture (AID 720683); also: % is scaled to controls: 0 for no effect and ±100 for the full control effect
Summary of the method: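 Red-channel autofluorescence of compounds in culture medium (DMEM, 10% FBS), no cells, measured at 540/590 nm. Rose Bengal sodium is the reference fluorophore for equivalence.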

[14] = qHTS assay to test for compound auto fluorescence at 590 nm (red) in HepG2 cell free culture (AID 720684); also: % is scaled to controls: 0 for no effect and ±100 for the full control effect
Summary of the method: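 Cell-free; medium MEM + 10% FBS; compound or DMSO added by pintool; read Ex 540/Em 590 nm; Rose Bengal sodium as red reference fluorophore.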

[15] = qHTS assay to test for compound auto fluorescence at 535 nm (green) in HepG2 cell free culture (AID 720686); also: % is scaled to controls: 0 for no effect and ±100 for the full control effect
[16] = qHTS assay to test for compound auto fluorescence at 460 nm (blue) in HepG2 cells (AID 720687); also: % is scaled to controls: 0 for no effect and ±100 for the full control effect
Summary of the method: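 Blue-channel autofluorescence (Ex/Em 405/460 nm, triamterene-equivalent) was measured after 1 hr compound exposure at 37 C, 5% CO2. Cells were HepG2, plated overnight at 37 C in MEM plus 10% FBS.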

[17] = target: Glucocorticoid receptor (Homo sapiens) (UniProt P04150); assay: qHTS assay to identify small molecule agonists of the glucocorticoid receptor (GR) signaling pathway (AID 720691; active = well fitted activation curve with a large enough effect in the signal ratio in the repeat runs, not every such curve was filed as active; the % refers to the signal ratio; also: % is scaled to controls: 0 for no effect and ±100 for the full control effect)
Summary of the method: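 HeLa GR-bla reporter line; cells pre-incubated 4 h, compound in DMSO 18 h at 37 C; LiveBLAzer B/G FRET substrate 2 h RT; fluorescence intensity read-out.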

[18] = target: Glucocorticoid receptor (Homo sapiens) (UniProt P04150); assay: qHTS assay to identify small molecule antagonists of the glucocorticoid receptor (GR) signaling pathway (AID 720692; active = well fitted inhibition curve with a large enough effect in the signal ratio in the repeat runs, not every such curve was filed as active; the % refers to the signal ratio; also: % is scaled to controls: 0 for no effect and ±100 for the full control effect)
Summary of the method: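 Read-out: beta-lactamase FRET substrate fluorescence, 2 h at room temperature, in HeLa cells stably carrying a GRE-driven bla reporter. Compounds were co-incubated with 5 nM dexamethasone agonist (final) for 18 h at 37 C.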

[19] = qHTS assay to test for compound auto fluorescence at 460 nm (blue) in HepG2 cell free culture (AID 720685); also: % is scaled to controls: 0 for no effect and ±100 for the full control effect
Summary of the method: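 Cell-free plates of MEM plus 10% FBS received 23 nL compound or DMSO vehicle; blue-channel (405/460 nm) intensity scored against triamterene as reference fluorophore.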

[20] = qHTS assay for small molecule disruptors of the mitochondrial membrane potential (AID 720635); also: potency is read from the fitted curve at half-maximal effect
Summary of the method: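 Mitochondrial membrane potential tracked with Mito-MPS dye, red aggregates (ex 540/em 590 nm) against green monomers (ex 490/em 535 nm). Compound treatment 1 hr at 37C, dye 30 min in HepG2.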

Glucocorticoid receptor (Homo sapiens), sequence (P04150 whole entry, looked up): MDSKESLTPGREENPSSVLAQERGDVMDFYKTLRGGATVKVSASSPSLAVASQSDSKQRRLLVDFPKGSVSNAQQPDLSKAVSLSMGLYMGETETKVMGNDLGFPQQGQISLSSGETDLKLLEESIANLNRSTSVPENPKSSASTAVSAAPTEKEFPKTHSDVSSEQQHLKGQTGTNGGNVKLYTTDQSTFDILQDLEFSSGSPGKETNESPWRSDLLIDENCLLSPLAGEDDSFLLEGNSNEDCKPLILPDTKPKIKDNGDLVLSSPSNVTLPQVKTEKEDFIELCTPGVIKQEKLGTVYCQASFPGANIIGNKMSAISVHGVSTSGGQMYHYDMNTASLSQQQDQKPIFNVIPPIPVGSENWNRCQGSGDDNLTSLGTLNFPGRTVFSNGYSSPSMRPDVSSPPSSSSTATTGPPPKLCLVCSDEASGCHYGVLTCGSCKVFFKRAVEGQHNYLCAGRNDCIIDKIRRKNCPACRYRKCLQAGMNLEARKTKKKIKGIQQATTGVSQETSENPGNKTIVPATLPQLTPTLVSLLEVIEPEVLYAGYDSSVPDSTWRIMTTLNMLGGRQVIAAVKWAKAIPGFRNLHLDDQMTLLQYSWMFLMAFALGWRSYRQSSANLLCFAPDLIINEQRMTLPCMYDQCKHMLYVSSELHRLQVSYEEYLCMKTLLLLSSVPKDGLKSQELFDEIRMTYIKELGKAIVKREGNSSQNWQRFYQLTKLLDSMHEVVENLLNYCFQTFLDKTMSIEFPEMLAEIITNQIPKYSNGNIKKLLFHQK

CC1CCc2c(N3CCC(O)CC3)c(F)cc3c(=O)c(C(=O)O)cn1c23 (stereo not drawn)
inactive: outcome [1] | outcome [2] | outcome [3] | Potency [4] | outcome [5] | outcome [6] | outcome [7] | outcome [8] | outcome [9] | outcome [10] | outcome [11] | outcome [12] | outcome [13] | outcome [14] | outcome [15] | outcome [16] | Potency [17] | outcome [18]

NCC1(Cc2noc(=O)[nH]2)CCCCC1
inactive: outcome [1] | outcome [2] | outcome [3] | Potency [4] | outcome [5] | outcome [6] | outcome [7] | outcome [8] | outcome [9] | outcome [10] | outcome [12] | outcome [13] | outcome [14] | outcome [15] | outcome [16]

OC[C@@H](O)C(O)[C@@H](O)CO (stereo partly drawn)
inactive: outcome [1] | outcome [2] | outcome [3] | Potency [4] | outcome [5] | outcome [6] | outcome [7] | outcome [8] | outcome [9] | outcome [10] | outcome [11] | outcome [12] | outcome [13] | outcome [14] | outcome [19] | outcome [15] | Potency [17] | outcome [18]

CCC(=O)CC
inactive: outcome [1] | outcome [2] | outcome [3] | Potency [4] | outcome [5] | outcome [6] | outcome [7] | outcome [8] | outcome [9] | outcome [10] | outcome [11] | outcome [12] | outcome [13] | outcome [14] | outcome [15] | Potency [17]

O=C1c2ccccc2C(=O)c2cc(Cl)ccc21
inactive: activation [1] -4.52% [at 8.3 µM] | activation [2] 2.88% [at 8.08 µM] | activity change, negative = cytotoxicity [3] -10.5% [at 8.08 µM] | activity, negative = cytotoxicity [4] 10.7% [at 8.08 µM] | activity change, negative = cytotoxicity [5] 3.06% [at 8.08 µM] | fluorescence, relative to Rose Bengal [6] -0.0283% [at 3.72 µM] | fluorescence, % of fluorescein control [7] -0.0348% [at 3.72 µM] | fluorescence, % of triamterene [8] -0.0543% [at 3.72 µM] | fluorescence, % of fluorescent control [9] -0.785% [at 3.72 µM] | fluorescence, % of fluorescein [10] 0.0004% [at 3.72 µM] | fluorescence, % of fluorescent control [11] -0.0102% [at 3.72 µM] | activity change [12] -0.0107% [at 3.72 µM] | fluorescence, % of fluorescent control [13] -0.094% [at 3.72 µM] | fluorescence, % of Rose Bengal [14] -0.0228% [at 3.72 µM] | fluorescence, % of fluorescent control [19] -0.0625% [at 3.72 µM] | fluorescence, % of fluorescein control [15] -0.0292% [at 3.72 µM] | fluorescence, % of fluorescent control [16] -0.0186% [at 3.72 µM] | activation [17] -4.3% [at 6.9 µM] | activity change, negative = inhibition [18] -15.1% [at 7.04 µM]

CCC(=O)c1c(O)cc(O)cc1O
active: Potency [20] 11.9 µM
inactive: outcome [1] | outcome [2] | outcome [3] | Potency [4] | outcome [6] | outcome [7] | outcome [8] | outcome [9] | outcome [10] | outcome [12] | outcome [13] | outcome [14] | outcome [19] | outcome [15] | outcome [16] | Potency [17] | outcome [18]

COC(=O)CCCCC(=O)O
inactive: outcome [1] | outcome [2] | outcome [3] | Potency [4] | outcome [5] | outcome [6] | outcome [7] | outcome [8] | outcome [9] | outcome [10] | outcome [11] | outcome [12] | outcome [13] | outcome [14] | outcome [19] | outcome [15] | outcome [16] | Potency [17]

C[C@@H](O)C(=O)O
inactive: outcome [1] | outcome [2] | outcome [3] | Potency [4] | outcome [5] | outcome [6] | outcome [7] | outcome [8] | outcome [9] | outcome [10] | outcome [11] | outcome [12] | outcome [13] | outcome [14] | outcome [19] | outcome [15] | outcome [16]

C=CCCCC
inactive: outcome [1] | outcome [2] | outcome [3] | Potency [4] | outcome [6] | outcome [7] | outcome [8] | outcome [9] | outcome [10] | outcome [11] | outcome [12] | outcome [13] | outcome [14] | outcome [19] | outcome [15] | outcome [16] | Potency [17] | outcome [18]

CC(=O)c1cc(C)oc1C
inactive: outcome [1] | outcome [2] | outcome [3] | Potency [4] | outcome [5] | outcome [6] | outcome [7] | outcome [8] | outcome [9] | outcome [10] | outcome [11] | outcome [12] | outcome [13] | outcome [14] | outcome [19] | outcome [15] | Potency [17]

CCCCOCCOC(=O)COc1ccc(Cl)cc1Cl
inactive: outcome [1] | outcome [2] | outcome [3] | Potency [4] | outcome [5] | outcome [6] | outcome [7] | outcome [8] | outcome [9] | outcome [10] | outcome [11] | outcome [12] | outcome [13] | outcome [14] | outcome [19] | outcome [15] | outcome [16] | Potency [17]

CCCC(CC)c1ccccc1 (stereo not drawn)
inactive: outcome [1] | outcome [2] | outcome [3] | Potency [4] | outcome [5] | outcome [6] | outcome [7] | outcome [8] | outcome [9] | outcome [10] | outcome [12] | outcome [13] | outcome [14] | outcome [19] | outcome [15] | outcome [16] | Potency [17]

CC1(C)[C@H]2CC[C@](C)(C2)[C@H]1O
inactive: outcome [1] | outcome [2] | outcome [3] | Potency [4] | outcome [5] | outcome [6] | outcome [7] | outcome [8] | outcome [9] | outcome [10] | outcome [11] | outcome [12] | outcome [13] | outcome [14] | outcome [19] | outcome [15] | outcome [16]

CCCCCCC1(C)CCC(=O)O1 (stereo not drawn)
inactive: outcome [1] | outcome [2] | outcome [3] | Potency [4] | outcome [5] | outcome [6] | outcome [7] | outcome [8] | outcome [9] | outcome [10] | outcome [11] | outcome [12] | outcome [13] | outcome [14] | outcome [15] | outcome [16]

NCCOCCN
inactive: outcome [1] | outcome [2] | outcome [3] | Potency [4] | outcome [5] | outcome [6] | outcome [7] | outcome [8] | outcome [9] | outcome [10] | outcome [11] | outcome [12] | outcome [13] | outcome [14] | outcome [19] | outcome [15] | outcome [16]

CC1=C(C(=O)O)N2C(=O)[C@@H](NC(=O)[C@H](N)c3ccccc3)[C@H]2SC1
inactive: outcome [1] | outcome [2] | outcome [3] | Potency [4] | outcome [5] | outcome [6] | outcome [7] | outcome [8] | outcome [9] | outcome [10] | outcome [11] | outcome [12] | outcome [13] | outcome [14] | outcome [19] | outcome [15] | outcome [16] | Potency [17] | outcome [18]
